This is an account of results in paper PMC7862700, “An all-to-all approach to the identification of sequence-specific readers for epigenetic DNA modifications on cytosine”.

Assay in all cases: DAPPL (digital affinity profiling via proximity ligation, sequencing); 10 mM Tris-HCl pH 7.5, 50 mM NaCl, 1 mM DTT, 4% glycerol, room temperature, 30 min; GST-TFs on glutathione beads, 16-mer random dsDNA library, 0.1% formaldehyde crosslink after washing; high values mean tight binding
One test concerns the target T1, FEV (Homo sapiens, UniProt Q99581 1-238).
T1 sequence: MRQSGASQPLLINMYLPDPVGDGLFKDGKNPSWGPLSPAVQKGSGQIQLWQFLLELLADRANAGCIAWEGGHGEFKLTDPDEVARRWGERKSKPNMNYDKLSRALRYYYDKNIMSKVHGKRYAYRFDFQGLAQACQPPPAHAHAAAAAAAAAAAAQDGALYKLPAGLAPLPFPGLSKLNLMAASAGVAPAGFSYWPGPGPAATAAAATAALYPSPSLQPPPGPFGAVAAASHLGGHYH
Conditions: protein: recombinant; tags: N-terminal GST; dsDNA, one strand shown. An outline of the steps: (§1)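 Binding signal is defined as a hexamer's read frequency for one factor over its frequency for the tag-only sample. To obtain reads, GST-fused human transcription factors were expressed in yeast, captured on glutathione beads, barcoded with DNA and pooled with that sample. Pools met 200 nmole of a 16-mer random double-stranded DNA library in Tris/NaCl/DTT/glycerol buffer for 30 min at room temperature before washing, 0.1% formaldehyde crosslinking, proximity ligation (BsaI/T4 ligase, 1 h, 37 °C), PCR and Illumina NextSeq500 sequencing.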

A further test has as its target ETV5 (Homo sapiens, UniProt P41161 1-510). Conditions: protein: recombinant; tags: N-terminal GST; dsDNA, one strand shown. An outline of the steps:
as §1

The next test concerns the target HSF1 (Homo sapiens, UniProt Q00613 1-529). Conditions: protein: recombinant; tags: N-terminal GST; chain copies: 3; dsDNA, one strand shown. A digest of the protocol:
as §1

For the next test, the target named is T2, SPIC (Homo sapiens, UniProt Q8N5J4 1-248).
T2 sequence: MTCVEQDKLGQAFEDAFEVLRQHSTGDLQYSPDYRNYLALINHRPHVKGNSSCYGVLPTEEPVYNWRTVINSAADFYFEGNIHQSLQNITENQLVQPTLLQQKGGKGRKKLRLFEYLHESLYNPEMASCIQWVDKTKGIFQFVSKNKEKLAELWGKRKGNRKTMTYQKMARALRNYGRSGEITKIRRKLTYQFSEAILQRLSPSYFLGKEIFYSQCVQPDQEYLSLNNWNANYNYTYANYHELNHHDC
The following applies: protein: recombinant; tags: N-terminal GST; dsDNA, one strand shown. A digest of the protocol: as §1

Another test addresses ELF4 (Homo sapiens, UniProt Q99607 1-663). The following applies: protein: recombinant; tags: N-terminal GST; dsDNA, one strand shown. An outline of the steps: as §1
The target in a further test is T3, ELK4 (Homo sapiens, UniProt P28324-2 1-405).
T3 sequence: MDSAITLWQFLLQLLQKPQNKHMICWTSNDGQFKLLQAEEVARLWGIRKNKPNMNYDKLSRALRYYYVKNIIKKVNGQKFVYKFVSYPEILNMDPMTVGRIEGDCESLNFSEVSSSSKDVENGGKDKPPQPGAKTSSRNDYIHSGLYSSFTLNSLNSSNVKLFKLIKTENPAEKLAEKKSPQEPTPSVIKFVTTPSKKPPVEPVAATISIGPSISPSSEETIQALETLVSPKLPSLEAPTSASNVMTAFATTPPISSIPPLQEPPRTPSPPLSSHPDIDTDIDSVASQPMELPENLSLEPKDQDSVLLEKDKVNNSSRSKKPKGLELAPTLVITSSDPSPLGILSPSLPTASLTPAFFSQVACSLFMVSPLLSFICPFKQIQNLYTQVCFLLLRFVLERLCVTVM
The following applies: protein: recombinant; tags: N-terminal GST; dsDNA, one strand shown. A digest of the protocol:
as §1

Another test addresses T4, ETV2 (Homo sapiens, UniProt O00321 1-342).
T4 sequence: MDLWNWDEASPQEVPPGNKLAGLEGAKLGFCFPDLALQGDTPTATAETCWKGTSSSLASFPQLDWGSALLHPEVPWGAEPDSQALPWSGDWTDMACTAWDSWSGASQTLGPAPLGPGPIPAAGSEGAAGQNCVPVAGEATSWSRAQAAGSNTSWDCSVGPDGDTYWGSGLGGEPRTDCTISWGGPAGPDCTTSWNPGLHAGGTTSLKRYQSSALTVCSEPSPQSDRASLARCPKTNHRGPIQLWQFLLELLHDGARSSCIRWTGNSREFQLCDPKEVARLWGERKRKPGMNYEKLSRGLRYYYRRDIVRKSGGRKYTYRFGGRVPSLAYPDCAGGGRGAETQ
Conditions: protein: recombinant; tags: N-terminal GST; dsDNA, one strand shown. An outline of the steps: as §1

For the next test, the target named is T5, ELF3 (Homo sapiens, UniProt P78545 1-371).
T5 sequence: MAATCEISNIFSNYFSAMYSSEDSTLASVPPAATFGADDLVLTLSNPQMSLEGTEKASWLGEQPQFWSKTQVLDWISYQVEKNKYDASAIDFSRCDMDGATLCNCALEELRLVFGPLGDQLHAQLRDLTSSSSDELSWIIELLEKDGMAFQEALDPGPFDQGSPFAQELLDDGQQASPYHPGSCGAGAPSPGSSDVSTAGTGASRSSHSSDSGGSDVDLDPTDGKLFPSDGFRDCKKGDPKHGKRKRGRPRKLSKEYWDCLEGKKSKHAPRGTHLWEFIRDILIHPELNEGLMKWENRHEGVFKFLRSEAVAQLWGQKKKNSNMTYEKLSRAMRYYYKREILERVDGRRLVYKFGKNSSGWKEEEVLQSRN
The following applies: protein: recombinant; tags: N-terminal GST; dsDNA, one strand shown. An outline of the steps: as §1

A further test has as its target CRX (Homo sapiens, UniProt O43186 1-299). Conditions: protein: recombinant; tags: N-terminal GST; dsDNA, one strand shown. A digest of the protocol:
as §1

For a further test, the target named is ETV1 (Homo sapiens, UniProt P50549 1-477). Conditions: protein: recombinant; tags: N-terminal GST; dsDNA, one strand shown. An outline of the steps: as §1
For the next test, the target named is T6, ERF (Homo sapiens, UniProt P50548 1-548).
T6 sequence: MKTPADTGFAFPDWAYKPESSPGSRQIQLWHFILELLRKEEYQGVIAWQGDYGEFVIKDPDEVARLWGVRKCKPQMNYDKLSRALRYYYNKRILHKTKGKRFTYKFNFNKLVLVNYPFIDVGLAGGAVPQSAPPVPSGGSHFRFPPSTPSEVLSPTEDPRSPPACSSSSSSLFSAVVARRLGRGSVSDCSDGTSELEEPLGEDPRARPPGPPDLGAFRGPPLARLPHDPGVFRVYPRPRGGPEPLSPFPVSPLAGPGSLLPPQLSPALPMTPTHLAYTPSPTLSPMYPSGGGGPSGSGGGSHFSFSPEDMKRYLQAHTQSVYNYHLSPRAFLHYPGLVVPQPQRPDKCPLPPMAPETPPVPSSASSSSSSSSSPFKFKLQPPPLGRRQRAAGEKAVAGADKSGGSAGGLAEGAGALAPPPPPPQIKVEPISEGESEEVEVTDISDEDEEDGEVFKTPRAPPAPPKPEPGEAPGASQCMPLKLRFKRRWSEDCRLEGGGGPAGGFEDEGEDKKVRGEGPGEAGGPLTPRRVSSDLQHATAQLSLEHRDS
The following applies: protein: recombinant; tags: N-terminal GST; dsDNA, one strand shown. An outline of the steps: as §1

The target in the next test is T7, ETV3L (Homo sapiens, UniProt Q6ZN32 1-361).
T7 sequence: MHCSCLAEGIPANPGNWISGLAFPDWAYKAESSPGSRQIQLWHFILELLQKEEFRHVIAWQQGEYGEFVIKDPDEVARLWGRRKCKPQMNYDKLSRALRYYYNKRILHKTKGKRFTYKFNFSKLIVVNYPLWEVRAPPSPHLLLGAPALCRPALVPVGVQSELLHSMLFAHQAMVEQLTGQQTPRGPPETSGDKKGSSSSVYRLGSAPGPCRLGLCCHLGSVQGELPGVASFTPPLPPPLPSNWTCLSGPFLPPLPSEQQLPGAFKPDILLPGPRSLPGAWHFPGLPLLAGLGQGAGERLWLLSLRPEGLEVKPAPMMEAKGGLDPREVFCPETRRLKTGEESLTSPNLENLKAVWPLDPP
Conditions: protein: recombinant; tags: N-terminal GST; dsDNA, one strand shown. A digest of the protocol:
as §1

A further test addresses T8, ETS2 (Homo sapiens, UniProt P15036 1-469).
T8 sequence: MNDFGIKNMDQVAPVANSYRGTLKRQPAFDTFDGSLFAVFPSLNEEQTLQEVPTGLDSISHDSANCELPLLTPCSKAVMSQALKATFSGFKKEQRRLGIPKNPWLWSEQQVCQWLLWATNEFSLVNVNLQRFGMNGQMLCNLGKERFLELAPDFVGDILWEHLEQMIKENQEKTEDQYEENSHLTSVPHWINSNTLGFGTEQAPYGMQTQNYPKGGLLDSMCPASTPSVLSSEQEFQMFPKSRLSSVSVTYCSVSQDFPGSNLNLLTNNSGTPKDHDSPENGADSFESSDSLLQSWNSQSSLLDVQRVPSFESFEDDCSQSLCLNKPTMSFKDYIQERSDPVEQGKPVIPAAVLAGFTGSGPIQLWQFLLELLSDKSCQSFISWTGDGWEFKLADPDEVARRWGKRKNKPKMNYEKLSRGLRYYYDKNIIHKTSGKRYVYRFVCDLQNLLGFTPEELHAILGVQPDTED
The following applies: protein: recombinant; tags: N-terminal GST; dsDNA, one strand shown. A digest of the protocol: as §1

In a further test the target is T9, SPDEF (Homo sapiens, UniProt O95238 1-335).
T9 sequence: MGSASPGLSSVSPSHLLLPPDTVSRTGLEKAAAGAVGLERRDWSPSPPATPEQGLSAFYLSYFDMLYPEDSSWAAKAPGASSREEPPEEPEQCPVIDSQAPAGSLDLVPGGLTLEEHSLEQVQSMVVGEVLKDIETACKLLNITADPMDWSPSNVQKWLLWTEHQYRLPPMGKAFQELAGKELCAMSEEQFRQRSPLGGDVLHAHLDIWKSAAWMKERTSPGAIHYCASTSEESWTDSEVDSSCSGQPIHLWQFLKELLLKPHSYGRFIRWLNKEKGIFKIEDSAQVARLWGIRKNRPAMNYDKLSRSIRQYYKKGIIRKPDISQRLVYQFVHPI
Conditions: protein: recombinant; tags: N-terminal GST; dsDNA, one strand shown. An outline of the steps: as §1

A further test addresses T10, ETV7 (Homo sapiens, UniProt Q9Y603 1-341).
T10 sequence: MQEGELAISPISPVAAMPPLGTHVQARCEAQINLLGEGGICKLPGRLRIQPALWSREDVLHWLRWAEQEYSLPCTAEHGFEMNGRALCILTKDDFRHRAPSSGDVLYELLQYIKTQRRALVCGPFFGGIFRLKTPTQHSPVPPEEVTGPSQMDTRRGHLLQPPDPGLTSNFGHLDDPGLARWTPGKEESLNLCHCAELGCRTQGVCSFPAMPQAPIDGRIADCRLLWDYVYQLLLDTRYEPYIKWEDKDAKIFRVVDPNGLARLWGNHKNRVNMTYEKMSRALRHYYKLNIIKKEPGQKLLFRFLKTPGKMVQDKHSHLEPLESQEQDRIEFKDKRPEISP
Conditions: protein: recombinant; tags: N-terminal GST; dsDNA, one strand shown. An outline of the steps:
as §1

A further test addresses T11, ELF5 (Homo sapiens, UniProt Q9UKW6-2 1-255).
T11 sequence: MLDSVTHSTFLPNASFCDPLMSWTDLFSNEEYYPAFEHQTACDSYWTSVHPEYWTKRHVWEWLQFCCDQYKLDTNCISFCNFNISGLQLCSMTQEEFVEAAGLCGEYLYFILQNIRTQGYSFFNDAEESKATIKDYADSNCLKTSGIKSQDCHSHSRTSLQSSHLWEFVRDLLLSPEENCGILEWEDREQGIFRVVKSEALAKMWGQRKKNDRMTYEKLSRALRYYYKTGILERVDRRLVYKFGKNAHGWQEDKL
The following applies: protein: recombinant; tags: N-terminal GST; dsDNA, one strand shown. A digest of the protocol: as §1

The target in the next test is T12, ETV3 (Homo sapiens, UniProt P41162-2 1-143).
T12 sequence: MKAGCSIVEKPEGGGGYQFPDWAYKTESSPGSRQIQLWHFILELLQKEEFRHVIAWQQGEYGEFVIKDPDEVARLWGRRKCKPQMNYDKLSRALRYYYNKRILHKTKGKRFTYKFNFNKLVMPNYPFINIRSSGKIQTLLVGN
Conditions: protein: recombinant; tags: N-terminal GST; dsDNA, one strand shown. A digest of the protocol:
as §1

The target of a further test is ETV6 (Homo sapiens, UniProt P41212 1-452). The following applies: protein: recombinant; tags: N-terminal GST; dsDNA, one strand shown. A digest of the protocol:
as §1

Sequence of HSF1 (Q00613 whole entry): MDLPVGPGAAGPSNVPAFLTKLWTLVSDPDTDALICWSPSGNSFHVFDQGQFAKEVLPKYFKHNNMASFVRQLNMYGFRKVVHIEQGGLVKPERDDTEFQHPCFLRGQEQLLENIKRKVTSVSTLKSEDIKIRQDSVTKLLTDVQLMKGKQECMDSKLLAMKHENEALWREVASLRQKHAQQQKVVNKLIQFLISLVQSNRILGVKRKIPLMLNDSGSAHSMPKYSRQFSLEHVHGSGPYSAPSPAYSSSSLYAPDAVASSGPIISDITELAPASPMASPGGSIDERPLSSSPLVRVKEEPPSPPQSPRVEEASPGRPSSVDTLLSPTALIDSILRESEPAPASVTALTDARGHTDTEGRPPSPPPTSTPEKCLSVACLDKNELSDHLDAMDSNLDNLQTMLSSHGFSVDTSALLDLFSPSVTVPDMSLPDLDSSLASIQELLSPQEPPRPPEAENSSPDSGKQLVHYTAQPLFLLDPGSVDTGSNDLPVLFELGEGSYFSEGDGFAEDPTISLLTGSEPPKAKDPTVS
Sequence of CRX (O43186 whole entry): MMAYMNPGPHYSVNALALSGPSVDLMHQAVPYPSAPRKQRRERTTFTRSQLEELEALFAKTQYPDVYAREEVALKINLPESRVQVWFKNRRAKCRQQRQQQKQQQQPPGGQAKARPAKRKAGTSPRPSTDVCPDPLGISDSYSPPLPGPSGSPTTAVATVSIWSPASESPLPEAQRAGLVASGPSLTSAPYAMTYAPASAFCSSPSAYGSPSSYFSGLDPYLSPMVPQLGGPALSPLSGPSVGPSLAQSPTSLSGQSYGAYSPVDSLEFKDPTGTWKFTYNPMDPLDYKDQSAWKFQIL
Sequence of ETV5 (P41161 whole entry): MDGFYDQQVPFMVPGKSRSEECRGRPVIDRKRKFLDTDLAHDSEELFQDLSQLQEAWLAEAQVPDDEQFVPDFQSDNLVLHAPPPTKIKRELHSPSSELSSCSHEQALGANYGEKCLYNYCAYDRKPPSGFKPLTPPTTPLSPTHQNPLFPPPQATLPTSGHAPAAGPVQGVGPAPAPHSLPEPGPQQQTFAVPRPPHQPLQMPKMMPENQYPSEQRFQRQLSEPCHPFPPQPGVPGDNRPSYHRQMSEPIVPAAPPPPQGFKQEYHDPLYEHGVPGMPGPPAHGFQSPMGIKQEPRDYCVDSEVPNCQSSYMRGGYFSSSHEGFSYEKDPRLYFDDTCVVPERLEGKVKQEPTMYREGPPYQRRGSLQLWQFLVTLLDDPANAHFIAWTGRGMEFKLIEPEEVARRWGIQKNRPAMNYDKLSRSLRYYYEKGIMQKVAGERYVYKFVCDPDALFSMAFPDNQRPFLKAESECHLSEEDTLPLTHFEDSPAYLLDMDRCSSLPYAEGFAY
Sequence of ETV6 (P41212 whole entry): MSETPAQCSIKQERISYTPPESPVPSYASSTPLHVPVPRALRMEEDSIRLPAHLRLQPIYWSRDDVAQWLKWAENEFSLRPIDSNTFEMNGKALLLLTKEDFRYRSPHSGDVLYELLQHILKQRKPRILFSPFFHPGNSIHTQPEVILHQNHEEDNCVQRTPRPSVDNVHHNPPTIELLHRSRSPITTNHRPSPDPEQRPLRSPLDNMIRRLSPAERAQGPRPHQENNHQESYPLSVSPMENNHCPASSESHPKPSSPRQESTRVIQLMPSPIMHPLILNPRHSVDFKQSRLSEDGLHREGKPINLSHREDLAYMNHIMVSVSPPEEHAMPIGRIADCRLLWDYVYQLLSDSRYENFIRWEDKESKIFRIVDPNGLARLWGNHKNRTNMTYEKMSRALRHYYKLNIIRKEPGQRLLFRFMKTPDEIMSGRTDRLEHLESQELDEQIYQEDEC
Sequence of ETV1 (P50549 whole entry): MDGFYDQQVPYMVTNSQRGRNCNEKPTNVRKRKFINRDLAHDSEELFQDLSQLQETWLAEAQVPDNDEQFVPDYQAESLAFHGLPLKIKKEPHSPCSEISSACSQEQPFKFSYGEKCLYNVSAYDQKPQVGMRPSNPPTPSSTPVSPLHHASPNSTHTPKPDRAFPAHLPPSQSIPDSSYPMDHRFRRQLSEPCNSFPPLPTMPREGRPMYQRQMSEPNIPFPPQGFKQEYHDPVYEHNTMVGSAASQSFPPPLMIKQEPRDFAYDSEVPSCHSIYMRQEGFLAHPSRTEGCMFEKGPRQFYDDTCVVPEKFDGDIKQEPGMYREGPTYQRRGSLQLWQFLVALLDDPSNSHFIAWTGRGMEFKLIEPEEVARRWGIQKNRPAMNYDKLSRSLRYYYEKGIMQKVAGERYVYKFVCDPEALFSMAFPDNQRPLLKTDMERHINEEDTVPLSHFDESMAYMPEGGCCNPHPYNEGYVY
Sequence of ELF4 (Q99607 whole entry): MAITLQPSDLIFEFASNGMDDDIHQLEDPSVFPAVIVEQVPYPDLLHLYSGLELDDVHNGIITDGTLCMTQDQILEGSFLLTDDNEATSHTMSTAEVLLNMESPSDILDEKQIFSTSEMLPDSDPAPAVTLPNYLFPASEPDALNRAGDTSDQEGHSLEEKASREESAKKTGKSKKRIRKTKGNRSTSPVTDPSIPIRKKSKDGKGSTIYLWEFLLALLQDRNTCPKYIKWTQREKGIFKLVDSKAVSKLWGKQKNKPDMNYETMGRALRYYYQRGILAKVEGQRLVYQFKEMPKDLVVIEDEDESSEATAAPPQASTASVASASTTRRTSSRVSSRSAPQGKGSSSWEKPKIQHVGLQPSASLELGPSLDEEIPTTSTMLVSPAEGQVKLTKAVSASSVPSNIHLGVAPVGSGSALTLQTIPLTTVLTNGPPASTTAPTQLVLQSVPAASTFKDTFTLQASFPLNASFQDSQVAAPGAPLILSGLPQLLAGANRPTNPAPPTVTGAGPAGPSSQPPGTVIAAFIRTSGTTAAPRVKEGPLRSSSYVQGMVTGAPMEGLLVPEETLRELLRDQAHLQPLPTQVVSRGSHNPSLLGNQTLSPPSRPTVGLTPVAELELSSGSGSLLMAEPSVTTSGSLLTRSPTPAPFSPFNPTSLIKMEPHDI

With TTCATT, the binding signal with FEV was 1.23 fold enrichment (6-mer frequency, TF over GST control); with ETV5, 1.29 fold enrichment (6-mer frequency, TF over GST control); with HSF1, 1.12 fold enrichment (6-mer frequency, TF over GST control); with SPIC, 1.37 fold enrichment (6-mer frequency, TF over GST control); in the test with ELF4, 1.21 fold enrichment (6-mer frequency, TF over GST control); with ELK4 it was 1.29 fold enrichment (6-mer frequency, TF over GST control). The binding signal was 1.17 fold enrichment (6-mer frequency, TF over GST control) with ETV2; 1.12 fold enrichment (6-mer frequency, TF over GST control) with ELF3; 1.15 fold enrichment (6-mer frequency, TF over GST control) with CRX; 1.21 fold enrichment (6-mer frequency, TF over GST control) with ETV1; 1.31 fold enrichment (6-mer frequency, TF over GST control) with ERF; 1.3 fold enrichment (6-mer frequency, TF over GST control) with ETV3L. In addition, the binding signal in the test with ETS2 is 1.27 fold enrichment (6-mer frequency, TF over GST control); in the test with SPDEF, 1.24 fold enrichment (6-mer frequency, TF over GST control); in the test with ETV7 it was 1.23 fold enrichment (6-mer frequency, TF over GST control); in the test with ELF5 it was 1.18 fold enrichment (6-mer frequency, TF over GST control); with ETV3 it was 1.16 fold enrichment (6-mer frequency, TF over GST control); with ETV6, 1.18 fold enrichment (6-mer frequency, TF over GST control).
